High-throughput results (PubChem BioAssay)
The list is not random: actives were taken first. Their share in the collection is about 10%.
HP1b binding inh: HP1-beta chromodomain-methylated histone interaction inhibition; AlphaScreen HP1-beta / biotin-H3K9me3 peptide binding; Potency, µM (top dose mostly 114 µM), for the others: at the top dose activity change, negative = inhibition, usual class: inhibitors; 390,000 compounds, 0.56% hits; further: potency means the concentration at half of the fitted maximal effect; nearly all actives have a fitted effect of over 70% in size
Target sequence (P83916 whole entry, looked up): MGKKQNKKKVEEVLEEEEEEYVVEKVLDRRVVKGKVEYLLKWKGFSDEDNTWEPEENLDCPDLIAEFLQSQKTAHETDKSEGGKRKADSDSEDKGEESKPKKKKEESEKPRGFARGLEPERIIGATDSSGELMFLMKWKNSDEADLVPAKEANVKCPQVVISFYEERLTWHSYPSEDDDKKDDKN
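HP1-beta protein (50 nM final) preincubated 30 min at room temperature with biotinylated H3(1-18)K9me3 peptide (50 nM) in PBS pH 7.4, 0.01% Tween-20, then compound added for 30 min. AlphaScreen streptavidin donor/nickel chelate acceptor beads (10 ug/mL final), 30 min dark, luminescence read.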
CtBP-E1A inh: inhibitors of CtBP/E1A interaction; activity change, % (test concentration not listed); AlphaScreen GST-E1A/His-CtBP binding, 1536-well; active compounds read low; 340,000 compounds, 0.49% hits; in the data active means activity change below about -65%; inconclusive means mostly about -30% to -63%; further: on the % scale 0 is the no-effect control and ±100 the full control effect
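Steps: dispense buffer (Tris pH 8.0, NaCl 300 mM, TCEP 1 mM, BSA, Tween 20); add 5X protein mix (GST-E1A, His-CtBP, 125 nM each); pin 23 nL compound; 2 h at 37 °C, dark; add 5X beads (50 ug/mL); 1 h; read.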
Six1-Eya2 inh: blocks human Six1 binding to Eya2. 360,000 compounds, 0.56% hits. activity change, % (no concentration beside the values). Q15475+O00167. AlphaScreen GST-Six1/His-Eya2 binding, biochemical; active compounds read low; in the data active means activity change below about -65%; inconclusive means mostly about -30% to -63%; further: on the % scale 0 is the no-effect control and ±100 the full control effect
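Six1/Eya2 binding was read as AlphaScreen signal after compounds were pinned into GST-Six1 plus His-tagged Eya2 (5X stock 250/500 nM) in pH 8.0 Tris/NaCl/TCEP buffer, beads added, then incubated 1 h, 37 C, dark.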
BAZ2B inh: inhibitors of human BAZ2B bromodomain; Potency, µM (doses to about 114 µM), without a hit: at the highest dose activity change, negative = inhibition, hits mostly inhibitors; 360,000 compounds, 4.4% hits; Q9UIF8; AID 504333; AlphaScreen BAZ2B-H3K14Ac peptide displacement; further: potency means the concentration at half of the fitted maximal effect; on the % scale 0 is the no-effect control and ±100 the full control effect; nearly all actives have a fitted effect of over 60% in size
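AlphaScreen displacement of biotin-H3(5-23)K14Ac peptide (50 nM final) from BAZ2B (50 nM final) in PBS pH 7.4, 0.01% Tween-20; complex preformed 30 min RT, then compounds (top 110 uM) 30 min RT, beads 20 min dark.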
G9a block: inhibitors of human histone lysine methyltransferase G9a | Q96KQ7 | G9a H3K9 monomethylation, AlphaScreen, 2 h | Potency, µM (doses to about 102 µM), inactives show at the highest dose activity, negative = inhibition, actives largely listed as inhibitors | 350,000 compounds, 8.8% hits | AID 504332; further: potency means the concentration at half of the fitted maximal effect; on the % scale 0 is the no-effect control and ±100 the full control effect; nearly all actives have a fitted effect of over 75% in size
Target sequence (Q96KQ7 913-1193 limits assumed): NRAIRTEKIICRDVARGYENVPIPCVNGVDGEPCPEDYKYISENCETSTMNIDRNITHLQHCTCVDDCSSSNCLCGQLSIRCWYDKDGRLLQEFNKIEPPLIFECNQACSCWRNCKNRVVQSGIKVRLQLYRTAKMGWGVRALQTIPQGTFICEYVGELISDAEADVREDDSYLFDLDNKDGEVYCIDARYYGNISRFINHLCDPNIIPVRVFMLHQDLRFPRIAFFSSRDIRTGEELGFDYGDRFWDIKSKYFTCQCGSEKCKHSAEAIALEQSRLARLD
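Readings reflect AlphaScreen signal from monomethyl-H3K9 antibody detection. HMT at 20 nM; substrate b-H3K9 500 nM; cofactor SAM 20 uM; 2 h RT reaction; compounds tested as titrations in qHTS with 15 min preincubation.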
JMJD2A Tudor inh: blocks the human JMJD2A Tudor domain; O75164; AlphaScreen JMJD2A-Tudor / H3K4me3 peptide binding; Potency, µM (titrated, usually from 114 µM), without a hit: top-dose activity change, negative = inhibition, most hits filed as inhibitors; 390,000 compounds, 4.4% hits; further: potency means the concentration at half of the fitted maximal effect; on the % scale 0 is the no-effect control and ±100 the full control effect; nearly all actives have a fitted effect of over 50% in size
The depositor's hits bear a star; ? = inconclusive; / = not tested or not shown; [ ] = dose if it differs, or a comment. Unless noted, the call rests on the fitted dose curve; in most records, active means well fitted inhibition curve with a large enough effect; inconclusive means small, poorly fitted or top-dose-only effect; inactive means no such curve, though single readings can be large or run the other way.

SMILES	HP1b binding inh	CtBP-E1A inh	Six1-Eya2 inh	BAZ2B inh	G9a block	JMJD2A Tudor inh
O=C(O)CSc1nnc(Cc2ccccc2)n1Cc1ccccc1	28%	8	-1	-7%	-29%[2.33 µM]	-18%
CC1Cn2c(C(=O)NCc3ccccc3Cl)cc3cccc(c32)S1 (stereo not given)	84%	/	/	-6%	2%[59 µM]	34%
CC1(C)Cc2nc3sc(C(=O)NCCCO)c(N)c3cc2CS1	19%	-5	-27	?	25µM*	-24%
CC(=O)c1ccc(N2CCN(C(=O)c3cccs3)C(C)C2)c(F)c1 (stereo not given)	13%	/	-2	-5%	5%	-10%
C=CCNC(=O)CN1CCN(C(c2ccccc2)c2ccccc2)CC1	?	-4	4	50µM*	11µM*	20µM*
Cc1cc2c(c(=O)o1)C1O[C@](c3ccsc3)(Cc3cc(C#N)ccc31)O2	/	/	/	?	7%[2.33 µM]	/
Cc1cccc(NCc2n[nH]c(=S)n2-c2ccccc2)c1	-24%	/	24	?	?	-98%
COCCCNC(=O)CSC1=Nc2ccccc2C2=NC(CCC(=O)NCc3ccccc3OC)C(=O)N12 (stereo not given)	-17%	/	/	-6%	22%[59 µM]	-13%
COc1cc(CNc2ccccc2SC)ccc1O	0%	-18	-11	?	?	35µM*
NS(=O)(=O)c1ccc2c(c1)C1C=CCC1C(C1CC=CCC1)N2 (stereo not given)	-20%	-11	-9	50µM*	?	?
O=C(CSCc1ccc(F)cc1)Nc1ccc(F)cc1	51%	1	-4	-2%	-8%	3%
COc1ccc(OC)c(CNC(=O)CCc2cn(C)c3ccccc23)c1	4%	0	0	-28%	?	?
Cc1ccc(Nc2nnc(SCC(=O)NCCN3C(=O)CSC3=O)s2)cc1C	23%	/	?	4%	28µM*	-8%
CCNC(=O)COc1ccc(/C=C2\COc3ccccc3C2=O)cc1OC	4%	-8	5	-9%	40µM*	-26%
CCOC(=O)c1c(C)[nH]c(C(=O)N/N=C/c2cc([N+](=O)[O-])ccc2O)c1C	-4%	?	?	45µM*	?	79µM*
Cc1nn(C)c2c1c(-c1ccccc1)cc(=O)n2CC(=O)NC(C)c1ccccc1 (stereo not given)	40µM*	/	/	50µM*	-45%[59 µM]	50µM*
COc1ccc(-n2cc(C(=O)c3ccccc3O)cn2)cc1	49%	5	0	23%	77%	20%
CCc1ccc2c(c1)-c1ccccc1S(=O)(=O)N2CC(=O)N1CCCCC1	-1%	/	/	-9%	-16%[59 µM]	-24%
COc1ccc(S(=O)(=O)N2CCOC2CNC(=O)C(=O)NCCc2ccccc2)cc1 (stereo not given)	36%	0	-1	38%	/	-8%
O=C(O)Cn1c(=S)sc2ccccc21	24%	13	5	89µM*	71µM*	-5%
CCOC(=O)c1cccc(Nc2cc(-c3ccccc3)ncn2)c1	?	/	/	50µM*	16µM*	-1%
CCc1ccc(OCCNc2cc(N3CCNC(C)C3)ccc2[N+](=O)[O-])cc1 (stereo not given)	?	-26	?	35µM*	4%[2.33 µM]	40µM*
CC(=O)c1cccc(NC(=S)NC(=O)c2ccccc2)c1	19%	-8	1	-31%	?	-17%
O=C1Nc2ccccc2C1=Nc1ccc(F)cc1	?	4	10	-4%	-9%	-24%
CCN1CCn2c3c(c4cc(C)ccc42)CCCC31 (stereo not given)	?	-26	-17	?	20µM*	?
SMILES	HP1b binding inh	CtBP-E1A inh	Six1-Eya2 inh	BAZ2B inh	G9a block	JMJD2A Tudor inh
Cc1ccc(NC(=O)COc2coc(CN3CCc4ccccc43)cc2=O)c(C)c1	-19%	-2	-11	50µM*	?	?
Fc1ccccc1/C=N/Nc1nn[nH]n1	29%	3	-5	?	20µM*	79µM*
c1ccc2c(c1)CCN(C1CCCCC1)C2	?	-6	5	79µM*	20µM*	25µM*
COc1ccc(Cc2n[nH]c(=S)n2-c2ccc3c(c2)OCCO3)cc1	13%	/	-1	-23%	8.9µM*	6.3µM*
CCCCN1C(C(=O)c2ccccc2)=C(OC(=O)CC)c2ccccc2S1(=O)=O	30%	/	/	-19%	-33%[59 µM]	-30%
COc1cc(/C=C2/CCC/C(=C\c3cc(O)c(OC)c(Cl)c3)C2=O)cc(Cl)c1O	-15%	7	-14	?	35µM*	?
Cc1nc(C)c(-c2csc(Nc3ccc(O)c(C(=O)O)c3)n2)s1	-8%	-28	-71*	?	79µM*	-29%
Cc1ccc(S(=O)(=O)N2CCC(NC(=O)c3cccnc3)CC2)cc1Cl	48%	-9	5	-18%	4%	-10%
CC1=C(C(=O)N(C(C)C)C(C)C)CC(CC(=O)NC2CCCCC2)C(=O)N1Cc1ccc(F)cc1 (stereo not given)	/	2	0	/	/	/
CCCn1c(=O)c2ccccc2n2c(SCCOc3ccc(C)cc3)nnc12	45%	12	3	7%	?	28µM*
O=C(CSc1nnc(Nc2ccccc2)s1)Nc1ccc(S(=O)(=O)N2CCOCC2)cc1	21%	-8	-22	-1%	8.9µM*	-11%
CN(C(=S)NC(=O)C1CC1)c1ccc(O)cc1	-39%	-2	2	-2%	?	89µM*
COc1ccc(C(=O)NCC2(c3ccccc3)CCOCC2)cc1[N+](=O)[O-]	?	16	4	-2%	18%[59 µM]	32µM*
C[C@@H]1O[C@@H](O[C@H]2[C@H](Oc3cc(O)c4c(c3)OC(c3ccc(O)cc3)CC4=O)O[C@H](CO)[C@@H](O)[C@@H]2O)[C@H](O)[C@H](O)[C@H]1O (stereo not given in full)	31%	-1	-1	11%	21%[59 µM]	-7%
COc1ccccc1C(=O)Nc1cccc(C(=O)OCc2cc(=O)n3ccsc3n2)c1	44%	/	/	-3%	1%[59 µM]	-30%
NS(=O)(=O)c1ccc(-c2ccc(/C=C3\NC(=S)NC3=O)o2)cc1	?	-11	-11	50µM*	8.9µM*	25µM*
CCCCn1c(-c2cccs2)nc2nc3ccccc3nc21	86%	8	6	25%[57.1 µM]	111%	59%
Cc1cc(C)cc(N(CC(=O)Nc2c(C)cc(C)cc2C)S(=O)(=O)c2c(C)nn(C)c2C)c1	-1%	/	/	-3%	-3%[59 µM]	-20%
COC(=O)c1cc(=O)n(CCc2ccccc2F)c(=Nc2ccc(F)c(Cl)c2)s1	3%	-11	-1	?	40µM*	?
